Among all 200,000 compounds or so, about 4,500 (2.2%) were called active. Another 12% or so got no clear call; they are omitted. For the sample, actives were picked, then their nearest neighbours and some compounds at random. A number with no mark means an inactive call. Calls follow the shape of the dose curve; as a rule, active = well fitted inhibition curve with a large enough effect; inconclusive = small, poorly fitted or top-dose-only effect, or effect the other way; inactive = flat fitted curve, though single readings scatter.
Target: Cruzipain (Trypanosoma cruzi) (UniProt P25779)
Assay: qHTS Assay for Promiscuous and Specific Inhibitors of Cruzain (without detergent); also: nearly all actives have a fitted effect of over 40% in size
Details: purified cruzain, Z-FR-AMC fluorescence, no detergent
Description: Cruzain is a cysteine protease from the tropical parasite Trypanosoma cruzi. Dual qHTS experiment was performed against the NCGC compound collection in order to 1) identify novel inhibitors of the enzyme and 2) profile the compound collection for promiscuous inhibitors operating via colloidal aggregation (by performing detergent-free and detergent-containing comparison screens). Cruzain was assayed by the use of fluorogenic coumarin-based substrate Z-FR-AMC: proteolytic cleavage releases AMC, whose fluorescence is measured at 360 nm excitation and 450 nm emission. Purified cruzain was supplied by the labs of Prof. James McKerrow and Brian Shoichet, UC San Francisco.
This assay had 0.00005% Triton X-100 concentration. See also releated assay "qHTS Assay for Promiscuous and Specific Inhibitors of Cruzain (with detergent)" with 0.01% Triton X-100.
See following references for additional details:
Assay Provider: Shoichet, Brian; University of California, San Fancisco
Screening Center PI: Austin, C.P.
Screening Center: NIH Chemical Genomics Center [NCGC]
Buffer: 100 mM Sodium Acetate, pH 5.5, 5 mM DTT, Triton X-100 concentration: 0.01%.
Buffer in columns 3 and 4 as negative control (no enzyme).
Substrate solution: 2 uM final concentration of Z-FR-AMC (catalog number I-1160, Bachem) dispensed throughout the plate.
Enzyme: 1.5 nM Cruzain final concentration in columns 1, 2, 5-48. Column 1 is neutral (100% activity). Column 2 contained titration of covalent inhibitor K11777, starting concentration 1 mM, then 1:2 dilution in duplicate).
Three uL of enzyme or buffer were dispensed to 1536-well Greiner black solid bottom plates. Compounds and controls (23 nL) were transferred via Kalypsys PinTool. The plates were incubated for 15 min at room temperature, and then 1 uL of substrate solution was added to start the reaction. The plates were immediately transferred to and read 4 times every 30 seconds for 2 min on ViewLux High-throughput CCD imager (Perkin-Elmer) using 360 nm excitation and 450 nm emission fluorescence protocol. The fluorescence intensity difference between the third and the first time points (time lapse of 60 seconds) was used to compute reaction progress.
Potency is read from the fitted curve at half-maximal effect.

Cruzipain (Trypanosoma cruzi), sequence (P25779 123-467 limits assumed): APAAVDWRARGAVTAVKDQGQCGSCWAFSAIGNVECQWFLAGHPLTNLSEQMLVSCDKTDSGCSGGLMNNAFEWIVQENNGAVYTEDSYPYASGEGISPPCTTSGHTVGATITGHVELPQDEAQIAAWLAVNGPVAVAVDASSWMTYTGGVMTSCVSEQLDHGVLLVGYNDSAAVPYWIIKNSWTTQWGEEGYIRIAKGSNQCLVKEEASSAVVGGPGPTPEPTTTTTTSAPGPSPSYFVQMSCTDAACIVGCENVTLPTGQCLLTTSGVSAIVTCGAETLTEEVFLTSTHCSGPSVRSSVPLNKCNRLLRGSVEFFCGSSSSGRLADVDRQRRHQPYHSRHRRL

SMILES | max response, negative = inhibition [%] | Potency
CCOc1ccc(NC(=O)CSc2nc3ccccc3c(=O)n2Cc2cccs2)cc1 | -21.1 | 
CC(C)(C)C(=O)c1cnc(Nc2ccccc2)s1 | -10.8 | 
Cc1cc(C(=O)OCC(=O)Nc2nnc(C(C)C)s2)c2ccccc2n1 | -3.17 | 
CCn1cc(CCC(=O)NCc2ccc(F)cc2)c2ccccc21 | -13.6 | 
C=CC(=O)c1ccc2ccccc2c1 |  | 2.51 µM (active)
O=C(NCCN1CCOCC1)[C@H](Cc1ccccc1)N1C(=O)c2ccccc2C1=O | -6.89 | 
COC(=O)c1ccc(CSc2ccccc2C)o1 | -6.13 | 
CC(Sc1oc(-c2ccco2)nc1S(=O)(=O)c1ccc(Br)cc1)c1ccccc1 (stereo unspecified) | -8.99 | 
COc1ccc(C(=O)Cc2cnn(-c3ccccc3)c2)c(O)c1 | 4.15 | 
CC(C)c1ccc(Nc2nnc(SCC(=O)c3nnc(-c4ccccc4)o3)s2)cc1 |  | 12.6 µM (active)
Cc1ccc(CNC(=O)CSc2c(C)cnc3c2c(=O)n(C)c(=O)n3C)cc1 | -5.95 | 
COC(=O)C(NC(=O)c1ccc(OC)cc1)(Nc1ncc(S(=O)(=O)c2ccc([N+](=O)[O-])cc2)s1)C(F)(F)F (stereo unspecified) | -9.17 | 
O=C(Nc1ccc2nc(SCC(=O)N3CCCc4ccccc43)sc2c1)c1ccc(Cl)cc1 |  | 10 µM (active)
O=C(CC(c1cccs1)N1Cc2ccccc2C1=O)Nc1ccc(F)cc1F (stereo unspecified) | -15.6 | 
CCc1ccc(NC(=O)N2CCN(C(=O)c3nsc4ccccc34)CC2)cc1 | -5.87 | 
CCCCN1C(=O)c2[nH]nc(-c3ccccc3O)c2C1c1cccc(OCc2ccccc2)c1 (stereo unspecified) | -70.8 | 
C=CCCC(=O)Nc1nc(C)c(-c2csc(Nc3ccc(Cl)cc3)n2)s1 |  | 12.6 µM (active)
COc1cccc(NC(=O)C(C)Oc2ccccc2)c1 (stereo unspecified) | 2.56 | 
Cc1ccc(NC(=O)C2CCCN2S(=O)(=O)c2cccc3cccnc23)c(C)c1 (stereo unspecified) | -5.43 | 
CCOc1ccc(NC(=O)c2c(NC(=O)Cc3ccccc3)sc3c2CCC(C)C3)cc1 (stereo unspecified) | 1.97 | 
O=C(COC(=O)/C=C/c1cn(-c2ccccc2)nc1-c1cccnc1)Nc1ccc(Cl)cc1Cl |  | 10 µM (active)
O=C(O)c1c(CNCc2cccc(F)c2)c2ccccc2n1Cc1ccccc1 | 0.0489 | 
CC(Sc1nc2ccccc2c(=O)n1Cc1ccco1)C(=O)c1ccccc1 (stereo unspecified) | -8.72 | 
O=c1cc(-c2ccc(O)c(O)c2)oc2cccc(O)c12 | 0.411 | 
Cc1ccccc1OC/C(O)=C(\C#N)c1nc2ccccc2[nH]1 |  | 20 µM (active)
COC(=O)c1sccc1NC(=O)COc1ccc(Cl)cc1 | -7.31 | 
